Results on 30 compounds are retold here after PubChem BioAssay AID540333 (Southern Research Specialized Biocontainment Screening …, 2011).

The whole screen tested about 10,000 compounds, of which about 320 (3.2%) were called active. Only a selection was taken, and actives are over-represented in it overall. Unmarked numbers belong to inactive results. Cut-off read from the data, not from the text of the source: active = CPE inhibition mostly above about 9.1% (no sharp cut-off); inactive = mostly below about 7.2%.

The nature of the assay: Dengue virus cytopathic effect inhibitors, cell-based, CPE readout, HTS (AID 540333). As to conditions: Dengue virus CPE inhibition in host cells, at 20 µM; active compounds read high. For orientation: Cytopathic effects are the visible damage that an infection or toxin causes in cultured cells.
Take `COC(=O)C1=C(c2cc3ccccc3o2)C[C@@H]2CC[C@H]1N2C(=O)NCc1cccc2ccccc12`: the CPE inhibition is 16.2% (active).
`CN1c2ccc([N+](=O)[O-])cc2CC2(C(=O)NC(=O)NC2=O)C1c1ccccc1` (stereo not given): the CPE inhibition result was “inactive”.
As for `CCC(=NCCC(c1ccccc1)c1ccccc1)c1c(O)[nH]c(=O)[nH]c1=O`, the figure is 2.3%; as for `COC(=O)C1=C(c2ccc(F)cc2F)C[C@@H]2CC[C@H]1N2C(=O)NCCOc1ccccc1Cl`, 3.74%; as for `O=C(NCCCN1CCOCC1)C(Cl)(Cl)Cl`, “inactive”.
Consider `COC(=O)C1=C(c2cc3ccccc3o2)C[C@@H]2CC[C@H]1N2C`, for which the CPE inhibition was 0.83%.
`Cc1ccc(-n2c(O)c(/C=N/N3CCOCC3)c(=O)[nH]c2=S)cc1`: the CPE inhibition is 0.115%.
With `c1ccc(-c2[nH]c(-c3ccccc3)[n+](CC3CO3)c2-c2ccccc2)cc1` (stereo not given), the CPE inhibition was 16.7% (active).
Regarding `O=C(N/N=C/c1c(O)n(CCC2=CCCCC2)c(=O)[nH]c1=O)c1ccccc1`, the CPE inhibition was 0.065%.
As for `CCCNC(=O)N1[C@H]2CC[C@@H]1C(C(=O)OC)=C(c1cc3ccccc3o1)C2`, the CPE inhibition is 4.1%.
For the compound `CN1c2ccc([N+](=O)[O-])cc2CC2(C(=O)NC(=O)N(c3ccccc3)C2=O)C1c1ccccc1` (stereo not given), the CPE inhibition was 15.4% (active).
As for `N#CC(C#N)=Cc1ccc(-c2ccccc2F)o1`, the CPE inhibition is 12.6% (active).
On to `COc1ccc(/C=C/C(=O)c2c(O)n(CCC3=CCCCC3)c(=O)[nH]c2=O)cc1`, for which the CPE inhibition was 9.38% (active).
`Cc1c(C(c2ccc(O)cc2)c2c(O)c3ccccc3oc2=O)c(=O)n(-c2ccccc2)n1C` (stereo not given): the CPE inhibition is 0.205%.
Turning to `CCCc1nc2ccc(Br)cc2c(=O)n1-c1ccc([N+](=O)[O-])c(C(F)(F)F)c1`, the CPE inhibition was 0.98%.
As to `CC(ON1CC1(C(F)(F)F)C(F)(F)F)(C(N)=O)C(N)=O` (stereo not given), the CPE inhibition is 0.53%.
Consider `O=C(Nc1ccccc1)c1c(O)[nH]c(=O)[nH]c1=O`, for which the CPE inhibition result was “inactive”.
With `CCOC(=O)CCCCCNC(=O)c1c(O)[nH]c(=O)[nH]c1=O`, the CPE inhibition entry is “inactive”.
Consider `COC(=O)C1=C(c2ccc(C(C)=O)cc2)C[C@@H]2CC[C@H]1N2C(=O)N1CCCCC1`, for which the CPE inhibition result is “inactive”.
`COC(=O)C1=C(c2ccc3ccccc3c2)C[C@@H]2CC[C@H]1N2C(=O)NC1Cc2ccccc2C1`: the CPE inhibition was 6.91%.
On to `C/C(=N\Nc1ccccc1)c1c(O)n(Cc2ccccc2)c(=O)[nH]c1=O`, for which the CPE inhibition result was “inactive”.
Regarding `Cc1ccc(CN2C(=O)CN=C(c3ccccc3)c3ccccc32)cc1`, the CPE inhibition is 9.14% (active).
On to `COC(=O)C1=C(c2ccc(S(C)(=O)=O)cc2)C[C@@H]2CC[C@H]1N2C(=O)NCc1ccc(C(F)(F)F)cc1`, for which the CPE inhibition is 0.31%.
With `O=C1CN=C(c2ccccc2)c2cc(Br)ccc2N1Cc1cc(=O)n2ccccc2n1`, the CPE inhibition was 0.155%.
On to `O=C(N/N=C/c1c(O)n(CCc2ccccc2)c(=O)[nH]c1=O)c1ccncc1`, for which the CPE inhibition was 0.65%.
As for `CN(C)S(=O)(=O)c1cc(NC(=O)COC(=O)Cc2ccccc2)ccc1Cl`, the CPE inhibition result is “inactive”.
As for `O=C(/C=C/c1ccc2c(c1)OCO2)c1c(O)n(CCC2=CCCCC2)c(=O)[nH]c1=O`, the CPE inhibition is 4.09%.
Take `CN1C(=O)C(=Cc2ccc(N3CCOCC3)o2)C(=O)N(C)C1=O`: the CPE inhibition result was “inactive”.
With `COC(=O)C1=C(c2ccc(F)cc2F)C[C@@H]2CC[C@H]1N2C(=O)NC(C)C`, the CPE inhibition entry was “inactive”.
The figure for `CC(C)N1C(=O)NC(=O)C2(Cc3cc([N+](=O)[O-])ccc3N(C)C2c2ccccc2)C1=O` (stereo not given) is 1.19%.
